The compounds below were run on p38-delta. Conditions: concentration: 1 μM,replicates: in singlicate; n = 1.
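Also: KINOMEscan kinase panel screen.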

SMILES	%Inh [%]
Cc1n[nH]c2ccc(-c3cc(OC[C@@H](N)Cc4ccccc4)cnc3-c3ccoc3)cc12.O=C(O)C(F)(F)F.O=C(O)C(F)(F)F [GSK507358]	50
Cl.Oc1cc(-c2nc(-c3ccccc3)[nH]c2-c2ccncc2)ccc1Cl [SB-386023]	0
CCn1c(-c2nonc2N)nc2c(C#CC(C)(C)O)nc(OCCN)cc21.Cl.Cl [GSK902056]	16
CCN(CC)CCOc1ccc(Nc2ncc3cc(-c4c(Cl)cccc4Cl)c(=O)n(C)c3n2)cc1 [SB-601273]	16
CC(C)Nc1cc(-c2ccc3c(N)n[nH]c3c2)nc(N)n1 [GSK2221681]	1
C=CC(=O)Nc1cc2c(Nc3ccc(F)c(Cl)c3)ncnc2cc1OCCCN1CCOCC1 [GW781483]	20
C[C@@H](Oc1cc(-c2cnn(C3CCNCC3)c2)cnc1N)c1c(Cl)ccc(F)c1Cl	30
CN(C)CCOc1ccc(-c2cc(-c3c[nH]nc3-c3ccccn3)ccn2)cc1 [GW835314]	0
Cc1cc(C(=O)Nc2ccc(Oc3ccc4nc(NC(=O)C5CC5)cn4n3)cc2)nn1-c1ccccc1	0
Cl.Cl.Nc1nc(-c2ccc3c(N)n[nH]c3c2)cc(N2CCCC(NC(=O)c3ccccc3)C2)n1 (stereo not drawn) [GSK2286775]	21
COc1ccc(C[C@@H](CN)NC(=O)c2cc(Br)c(-c3ccnc4[nH]ccc34)s2)cc1.Cl.Cl [GSK1389063]	46
Cc1cc2cn[nH]c2cc1-c1cccc2c(N)c(C(N)=O)nnc12	0
